According to PubChem BioAssay AID1159580 (chemical genetic matrix, 2015):
Where “and” joins values, the source holds several entries; their conditions need not be identical. Equal values may be shown once. Screen size: about 5,500 compounds; about 2,000 (36%) were called active. About 18% were inconclusive and are not listed. No stated cut-off is given here; in the data, active means normalized growth mostly below about 0.91 (no sharp cut-off); inconclusive means no clear call, values can overlap the other calls; inactive means mostly above about 0.92. The list shows a part of the results.

Experiment: chemical genetic growth profiling, strain panel (AID 1159580);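 further: tested at 20 µM; growth read once vehicle control cultures reached saturation at 30 °C; 1 = growth at the plate median or of vehicle wells; lower values mean less growth of the strain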
Conditions: S. cerevisiae deletion strains, growth OD

Measured: normalized growth

CCCc1nn(C)c2c(=O)[nH]c(-c3cc(S(=O)(=O)N4CCN(C)CC4)ccc3OCC)nc12
inactive: locus YAL013W, strain DEP1, active compounds read low 1.02 | locus YAL021C, strain ccr4, active compounds read low 0.991 | locus YAL026C, strain drs2, active compounds read low 0.988 | locus YAL030W, strain snc1, active compounds read low 0.997 | locus YBL061C, strain skt5, active compounds read low 0.989 | locus YBR009C, strain hhf1, active compounds read low 1 | locus YBR021W, strain FUR4, active compounds read low 1.05 | locus YBR023C, strain chs3, active compounds read low 0.988 | locus YBR171W, strain sec66, active compounds read low 0.99 | locus YBR229C, strain ROT2, active compounds read low 1.02 | locus YBR231C, strain swc5, active compounds read low 0.988 | locus YBR279W, strain paf1, active compounds read low 0.985 | locus YCL011C, strain gbp2, active compounds read low 0.987 | locus YCL016C, strain dcc1, active compounds read low 0.994 | locus YCL029C, strain bik1, active compounds read low 0.993 | locus YCL061C, strain MRC1, active compounds read low 0.981 | locus YCL069W, strain vba3, active compounds read low 0.992 | locus YCR088W, strain abp1, active compounds read low 0.983 | locus YDL005C, strain med2, active compounds read low 0.987 | locus YDL035C, strain GPR1, active compounds read low 1.03 | locus YDL040C, strain nat1, active compounds read low 0.991 | locus YDL074C, strain BRE1, active compounds read low 1.07 | locus YDL101C, strain DUN1, active compounds read low 1.02 | locus YDL134C, strain PPH21, active compounds read low 1.03 | locus YDL185W, strain tfp1, active compounds read low 1 | locus YDL192W, strain arf1, active compounds read low 0.989 | locus YDR001C, strain nth1, active compounds read low 0.989 | locus YDR069C, strain doa4, active compounds read low 0.991 | locus YDR101C, strain arx1, active compounds read low 0.991 | locus YDR137W, strain rgp1, active compounds read low 0.986 | locus YDR150W, strain NUM1, active compounds read low 1.02 | locus YDR159W, strain sac3, active compounds read low 1 | locus YDR162C, strain NBP2, active compounds read low 1.01 | locus YDR195W, strain ref2 0.978 | locus YDR297W, strain sur2, active compounds read low 0.991 | locus YDR318W, strain mcm21, active compounds read low 1 | locus YDR334W, strain swr1, active compounds read low 0.989 | locus YDR335W, strain msn5, active compounds read low 0.993 | locus YDR388W, active compounds read low 0.962 | locus YDR392W, strain spt3, active compounds read low 0.989 | locus YDR502C, strain sam2, active compounds read low 0.99 | locus YEL003W, strain gim4, active compounds read low 0.995 | locus YEL037C, strain rad23, active compounds read low 0.992 | locus YEL061C, strain CIN8 (second series), active compounds read low 0.988 | locus YEL061C, strain CIN8, active compounds read low 1.02 | locus YER015W, strain faa2, active compounds read low 0.994 | locus YER016W, strain bim1, active compounds read low 0.988 | locus YER110C, active compounds read low 0.974 | locus YER111C, strain swi4, active compounds read low 0.989 | locus YER155C, strain BEM2 (second series), active compounds read low 0.987 | locus YER155C, strain BEM2, active compounds read low 1.01 | locus YER167W, strain BCK2, active compounds read low 1.03 | locus YFR010W, strain ubp6, active compounds read low 0.98 | locus YGL078C, strain dbp3, active compounds read low 0.985 | locus YGL086W, strain mad1, active compounds read low 0.992 | locus YGL167C, strain pmr1, active compounds read low 1 | locus YGL173C, strain kem1, active compounds read low 0.983 | locus YGL227W, strain vid30, active compounds read low 0.988 | locus YGL240W, strain doc1, active compounds read low 1 | locus YGL248W, strain PDE1, active compounds read low 1.02 | locus YGL253W, strain hxk2, active compounds read low 0.995 | locus YGR078C, strain PAC10, active compounds read low 1.04 | locus YGR135W, strain pre9, active compounds read low 0.995 | locus YGR229C, strain SMI1, active compounds read low 1.03 | locus YGR252W, strain gcn5, active compounds read low 0.953 | locus YHR013C, strain ard1, active compounds read low 0.956 | locus YHR027C, strain rpn1, active compounds read low 0.992 | locus YHR030C, strain SLT2, active compounds read low 1.02 and 1.03 | locus YHR079C, strain IRE1 (second series), active compounds read low 0.991 | locus YHR079C, strain IRE1, active compounds read low 1.05 | locus YHR094C, strain hxt1, active compounds read low 0.995 | locus YHR129C, strain ARP1, active compounds read low 1.02 | locus YHR142W, strain chs7, active compounds read low 0.99 | locus YHR200W, strain rpn10, active compounds read low 1 | locus YIL066C, strain RNR3, active compounds read low 1.03 | locus YIL073C, strain SPO22, active compounds read low 1.06 | locus YIL125W, strain kgd1, active compounds read low 0.994 | locus YIR030C, strain dcg1, active compounds read low 0.997 | locus YJL092W, strain hpr5, active compounds read low 0.99 | locus YJL095W, strain BCK1 (second series), active compounds read low 0.986 | locus YJL095W, strain BCK1, active compounds read low 1.04 and 1.01 | locus YJL115W, strain asf1, active compounds read low 0.993 | locus YJL129C, strain trk1, active compounds read low 0.995 | locus YJL134W, strain LCB3, active compounds read low 1.01 | locus YJL154C, strain vps35, active compounds read low 0.988 | locus YJL164C, strain tpk1, active compounds read low 0.999 | locus YJL166W, strain qcr8, active compounds read low 0.991 | locus YJL168C, strain set2, active compounds read low 0.995 | locus YJL187C, strain SWE1 (second series), active compounds read low 1.02 | locus YJL187C, strain SWE1, active compounds read low 0.991 | locus YJR043C, strain POL32, active compounds read low 1.04 | locus YJR066W, strain TOR1, active compounds read low 0.981
